Results reported in PubChem BioAssay (Tox21).
Inconclusive results are not listed. Calls of active or inactive are those of the source. The call rests on the fitted dose curve; in most records, active means well fitted cell-killing curve with a large enough effect in the repeat runs; inconclusive means weak or mixed curves; inactive means no such curve, though single readings can be large or run the other way. Starred links: 1 amine or outer side, 2 acyl side, 3 side chain; linkers in the order of their positions; H or OH if unused. Positions of bridges follow the written chain, without caps; N, C: chain ends. Non-standard residues stand in square brackets, D forms with d. Residues, ends and D or L forms follow the SMILES beside them. *: point of attachment. X5 = NC1=N[C@@H]([C@H](N[*:1])C(=O)[*:2])C[C@H](O)N1; ΔAla(Z-3-ureido) = NC(=O)N/C=C(\N)C(=O)O; β3hOrn = NCCC[C@H](N)CC(=O)*; Dap = NC[C@H](N)C(=O)O

test: qHTS assay for identifying genotoxic compounds that show differential cytotoxicity against isogenic chicken DT40 cell lines with known DNA damage response pathways - Rad54/Ku70 mutant cell line (AID 743015); details: DT40 Rad54/Ku70 mutant viability, CellTiter-Glo, 40 h; series mostly up to 66.8 µM; activity change, negative = cytotoxicity: at the top concentration; further: nearly all actives have a fitted effect of over 60% in size
On the % scale 0 is the no-effect control and ±100 the full control effect; potency means the concentration at half of the fitted maximal effect.

SMILES	activity change, negative = cytotoxicity	Potency
O=C(O)c1ccc(OCCn2ccnc2)cc1	4.47% (inactive)	–
COc1ccc(CNCC(O)COc2ccc3[nH]c(=O)ccc3c2)cc1OC (stereo not drawn)	0.0471% (inactive)	–
Cc1cc(C(=O)NNCc2ccccc2)no1	9.58% [at 30.7 µM] (inactive)	–
Nc1ncnc(Nc2ccc(Cl)cc2)n1	1.85% (inactive)	–
CCCCC(=O)OCC(=O)[C@]1(O)Cc2c(O)c3c(c(O)c2[C@@H](O[C@H]2C[C@H](NC(=O)C(F)(F)F)[C@H](O)[C@H](C)O2)C1)C(=O)c1c(OC)cccc1C3=O	–	0.211 µM (active)
CCCCCCCCCCCCCCCCCCCCCCO	6.94% (inactive)	–
O=C1NC(=O)[C@H]2[C@@H]1[C@@H]1C=C[C@H]2C1	1.84% (inactive)	–
O=C(O)C1CCCN1 (stereo not drawn)	5.61% (inactive)	–
NC(=O)OCC(O)COc1ccc(Cl)cc1 (stereo not drawn)	1.89% [at 30.7 µM] (inactive)	–
COC(=O)CC[C@H](N)C(=O)O	1.56% (inactive)	–
CC1(C)S[C@@H]2[C@H](NC(=O)C(C(=O)O)c3ccsc3)C(=O)N2[C@H]1C(=O)O (stereo partly drawn)	10.8% (inactive)	–
CCOC(=O)Oc1c(OC)cc(C(=O)O[C@@H]2C[C@@H]3CN4CCc5c([nH]c6cc(OC)ccc56)[C@H]4C[C@@H]3[C@H](C(=O)OC)[C@H]2OC)cc1OC	–	12.7 µM (active)
CC(O)CN(C)C (stereo not drawn)	9.33% (inactive)	–
CO[C@H]1O[C@@H]2O[C@@]3(C)CC[C@H]4[C@H](C)CC[C@@H]([C@H]1C)[C@@]24OO3	–	0.668 µM (active)
CCCCCCCCCCCCCCCC(=O)O[C@@H]1[C@@H](O)[C@@H](O)[C@@H]([C@H](NC(=O)[C@@H]2C[C@@H](CCC)CN2C)[C@H](C)Cl)O[C@@H]1SC	-0.0937% (inactive)	–
COc1ccccc1N1CCN(CCCC(=O)c2ccc(F)cc2)CC1	–	26.6 µM (active)
COC1=C(C(=O)O)N2C(=O)[C@@H](NC(=O)[C@H](N)C3=CCC=CC3)[C@H]2SC1	2.93% (inactive)	–

SMILES	activity change, negative = cytotoxicity	Potency
CCNC(=O)[C@@H]1CCCN1C(=O)[C@H](CCCN=C(N)N)NC(=O)[C@H](CC(C)C)NC(=O)[C@@H](CC(C)C)NC(=O)[C@H](Cc1ccc(O)cc1)NC(=O)[C@H](CO)NC(=O)[C@H](Cc1c[nH]c2ccccc12)NC(=O)[C@H](Cc1cnc[nH]1)NC(=O)[C@@H]1CCC(=O)N1	0.271% (inactive)	–
NCCCC[C@H](NC(=O)[C@@H]1CCCN1C(=O)[C@@H]1CSSC[C@H](NC(=O)CNC(=O)CNC(=O)CN)C(=O)N[C@@H](Cc2ccc(O)cc2)C(=O)N[C@@H](Cc2ccccc2)C(=O)N[C@@H](CCC(N)=O)C(=O)N[C@@H](CC(N)=O)C(=O)N1)C(=O)NCC(N)=O (H-GGGCYFQNCPKG-NH2; disulfide 4-9)	2.08% (inactive)	–
NCCC[C@H](N)CC(=O)N[C@H]1CNC(=O)[C@H]([C@H]2C[C@H](O)NC(N)=N2)NC(=O)/C(=C/NC(N)=O)NC(=O)[C@H](CO)NC(=O)[C@H](CO)NC1=O (β3hOrn-[Dap]SS[ΔAla(Z-3-ureido)][X5]; lactam 1-C)	11% (inactive)	–
CCCC1C(=O)N2C(N(C)C)=Nc3ccc(C)cc3N2C1=O (stereo not drawn)	0.301% [at 30.7 µM] (inactive)	–
CC(=O)N[C@@H]1C(O[C@H]2O[C@H](C(=O)O)C(O)[C@H](O)[C@H]2O)[C@H](O)[C@@H](CO)O[C@H]1O[C@@H]1C(C(=O)O)O[C@@H](O[C@H]2[C@H](O)[C@@H](CO)OC(O)[C@@H]2NC(C)=O)[C@H](O)[C@H]1O (stereo partly drawn)	-13% (inactive)	–
COc1cc(C[C@@H]2NCCc3cc(O)c(O)cc32)cc(OC)c1OC	5.13% (inactive)	–
CC(=O)Nc1c(I)c(C(=O)N[C@H]2C(O)O[C@H](CO)[C@@H](O)[C@@H]2O)c(I)c(N(C)C(C)=O)c1I (stereo partly drawn)	8.46% [at 30.7 µM] (inactive)	–
O=C(O)[C@@H](O)[C@H](O)[C@H](O)[C@@H](O)C(=O)O (tested in a mixture with another compound)	-0.113% (inactive)	–
CC(=O)Nc1c(I)c(C(=O)O)c(I)c(N(C)C(C)=O)c1I	8.21% (inactive)	–
COC(=O)CCC(=O)CN	4.62% (inactive)	–
Cc1ccc(C2(O)CCN(CCCC(=O)c3ccc(F)cc3)CC2)cc1	–	10.6 µM (active)
CNc1cc(OC)c(C(=O)N[C@H]2CCN(Cc3ccccc3)[C@H]2C)cc1Cl	–	8.41 µM (active)
Cc1ccc(S(=O)(=O)NC(=O)N[C@@H](C)Cc2ccccc2)cc1	-0.738% (inactive)	–
C=CC1=C(C)C2=CC3=NC(=C(CC(=O)[O-])C4=NC(=C(C)C4=C([O-])[O-])C=c4[n-]c(c(C)c4CC)=CC1=N2)C(CCC(=O)[O-])C3C.[Cu+2].[Na+].[Na+].[Na+] (stereo not drawn)	–	29.8 µM (active)
CCN(CC)CCOc1ccccc1OC	-17.7% (inactive)	–
NC[C@@H]1O[C@H](O[C@H]2[C@@H](O)[C@H](O[C@@H]3[C@@H](O)[C@H](N)C[C@H](N)[C@H]3O[C@H]3O[C@H](CO)[C@@H](O)[C@H](O)[C@H]3N)O[C@@H]2CO)[C@H](N)[C@@H](O)[C@@H]1O	-0.885% (inactive)	–
